Measured values: the supplement of paper PMC6555819

Tests used:
Test in all cases: PBM binding z-score (relative to random genomic background probes); higher = stronger binding; sequences stand for … in GC…GCGATTGACAGCGTAGAATGAAGG
[1] = tested on: FXR:RXRa (NR concentration 270 nM, RXRa partner concentration 90 nM)
Summary of the method: (§1)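 Ligand-free nuclear receptor dimers were applied to custom Agilent 4×180K protein-binding microarrays whose double-stranded probes carried direct-repeat seeds, single-nucleotide variants, half-site ablations and random human genomic background sequences in 34-nt variable regions. Incubation lasted 1 h. Binding z-scores were computed against the random background probes from regression-normalized fluorescence.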

[2] = tested on: LXRa:RXRa (NR concentration 270 nM, RXRa partner concentration 90 nM)
Summary of the method: as §1

[3] = tested on: LXRa homodimer (NR concentration 270 nM)
Summary of the method: as §1

[4] = tested on: LXRb:RXRa (NR concentration 270 nM, RXRa partner concentration 90 nM)
Summary of the method: as §1

[5] = tested on: LXRb homodimer (NR concentration 270 nM)
Summary of the method: as §1

[6] = tested on: PPARa:RXRa (NR concentration 270 nM, RXRa partner concentration 90 nM)
Summary of the method: as §1

[7] = tested on: PPARg:RXRa (NR concentration 180 nM, RXRa partner concentration 90 nM)
Summary of the method: as §1

[8] = tested on: PPARg:RXRa 270nM:90nM, anti-RXR (NR concentration 270 nM, RXRa partner concentration 90 nM)
Summary of the method: as §1

[9] = tested on: PPARg:RXRa 30nM:10nM, anti-RXR (NR concentration 30 nM, RXRa partner concentration 10 nM)
Summary of the method: as §1

[10] = tested on: PPARg:RXRa 90nM:30nM, anti-RXR (NR concentration 90 nM, RXRa partner concentration 30 nM)
Summary of the method: as §1

Sequence	PBM binding z-score [1]	PBM binding z-score [2]	PBM binding z-score [3]	PBM binding z-score [4]	PBM binding z-score [5]	PBM binding z-score [6]	PBM binding z-score [7]	PBM binding z-score [8]	PBM binding z-score [9]	PBM binding z-score [10]
CCTACTGGGCCATTCAGAGGTTATTGATCATATG	0.119	0.693	0.815	0.664	-0.334	1.55	0.601	1.23	0.0553	0.458
CGAACTAGGTCACCAGGACAGTGACGAGGTTGGA	4.27	2.44	-0.221	1.53	-0.75	5.17	8.62	6.98	4.41	6.34
CGAAGTAGGTCACCAGGACAGTGAAGAGGTTGGA	3.65	2.69	0.0752	2.07	-0.257	5.34	8.79	7.35	4.81	7.02
CCTACTGGGCCAAAGGTCTTTGATTCCAATGCTC	-0.409	-0.406	-0.413	0.232	-0.841	4.15	8.96	8.59	7.74	9.9
ATATGTAGGTTAGGGTCCTTCAGAAAGTAGGGAA	0.884	0.754	0.168	1.21	0.702	3.14	4.35	3.79	1.56	2.95
CGAACTTGGTCACCAGGACAGTGAAGAGGTTGGA	0.102	-0.231	-0.0617	-0.452	-0.791	0.239	0.758	0.47	-0.456	-0.143
CCTTACGGGTCACTCCAGGTTCTAGCATCGGAGT	4.8	4.87	0.141	2.7	-0.137	4.28	2.96	3.49	0.999	2.15
ATATCTAGGTTAGGGTCATTCAGAAAGTAGGGAA	4.54	4.26	1.73	4.39	2.24	5.65	7.73	6.5	4.33	6.58
GCTTACGGGTGAAAGGTTATAGCATGAATAGAAT	2.96	2.79	0.142	3	-0.294	5.7	9.88	8.08	7.78	8.71
CCTAGTTGGTCAGGAGGTCACATACCGGATATGA	3.32	3.13	1.66	3.16	0.594	3.7	3.11	3.14	1.32	2.95
CGCACTAGGTCACCAGGACAGTGAAGAGGTTGGA	3.84	2.51	0.256	1.9	-0.125	4.91	8.32	6.61	4.56	6.23
CGAACTGGGTCAAAGGACAGTGAAAGGCGACGTA	3.03	1.55	-0.452	1.37	-0.785	5.23	10.1	8.57	7.98	9.33
CGAACTAGGTCAAAGGAGAGTGAAAGGCGACGTA	3.72	2.61	-0.0759	1.64	-0.486	5.05	8.9	7.8	7.23	8.14
ATATGTAGGTGAGGGTCATTCAGAAAGTAGGGAA	3.06	2.59	1.02	3.43	1.43	5.07	7.86	6.55	4.94	6.5
ATATGTAGGTTAGGGTCAATCAGAAAGTAGGGAA	4.67	3.66	0.491	3.9	1.23	5.48	7.67	6.41	3.89	5.93
GCTGCTAGGTTAACTGATGGTCAGCTAAAGCTCG	-0.137	1.44	-0.782	0.138	-0.9	0.846	-0.15	0.209	-0.499	-0.243
GCTAGTAGGTCAGTAAAAGGTCACACACCGGTCG	4.98	5.45	5.31	5.01	1.21	5.55	7.3	6.72	4.43	6.42
TAGCCTAGGTCCTTCAGGGGCCAGTATAGAAAGC	-0.77	-0.784	-0.674	-0.628	-0.884	-0.292	-0.229	-0.451	-0.73	-0.359
CAGCCTAGTTCAGGGCCAGTATAGGAGGAACGTT	0.0528	-0.124	-0.0841	-0.218	-0.532	-0.241	-0.041	-0.6	-0.567	-0.509
CGTACTAGGTCACCAGGACAGTGAAGAGGTTGGA	3.85	2.7	0.154	2.01	-0.0806	4.67	7.91	6.32	3.8	5.83
CGAACTAGGGCAAAGGACAGTGAAAGGCGACGTA	-0.161	-0.272	-0.336	-0.481	-1.45	3.45	9.04	7.51	8.13	8.74
CCTAGCAGGCGAGGGTCACTCAAGCATTTCGCTT	1.72	1.44	-0.428	1.56	-1.08	2.63	0.461	1.58	-0.298	1.34
ATATGTAGGTTAGTGTCATTCAGAAAGTAGGGAA	1	1.03	0.483	1.41	0.974	3.21	4.15	3.57	1.5	2.8
